From publication PMC5540273 (PLoS ONE, 2017) come the findings set out here.

Test systems include PIKFYVE; PIM1; PIM2; PIM3; PIP5K1A; PIP5K1C; PIP5K2B.
Common to all, as to settings: concentration: 1 μM, replicates: in singlicate; n = 1
Another experiment relates to T1, PIK4CB.
T1 construct: gene PI4KB

A further experiment deals with T2, PIP5K2C.
T2 construct: gene PIP4K2C

The test system of another experiment is T3, PKAC-alpha.
T3 construct: gene PRKACA
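Note: KINOMEscan kinase panel screen.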

`CSc1ccc(-c2nc3n(c2-c2ccncc2)CCC3)cc1` [SKF-105561]: the “%Inh” value was found to be 24% in the experiment on PIK4CB; 11% with PIKFYVE; 0% with PIM1; 0% in the experiment with PIM2; 1% with PIM3; 37% in the experiment with PIP5K1A. For the same compound, the “%Inh” value in the experiment with PIP5K1C came to 0%; in the experiment on PIP5K2B, 21%; with PIP5K2C, 0%; in the experiment with PKAC-alpha, 5%.
Turning to `Cl.Cl.Cl.N#Cc1ccc(CCNc2nccc(-c3cccc(CN4CCNCC4)c3)n2)cc1` [GSK2137462], the “%Inh” value in the experiment with PIK4CB is listed as 26%; in the experiment with PIKFYVE, 0%; in the experiment on PIM1 it was 20%; with PIM2, 0%; in the experiment with PIM3, 13%; with PIP5K1A, 0%. Further, the “%Inh” value was 0% in the experiment on PIP5K1C, 0% with PIP5K2B, 11% in the experiment with PIP5K2C and 13% in the experiment on PKAC-alpha.
Turning to `O=C(Nc1n[nH]c2nc(-c3cccs3)c(Br)cc12)C1CC1` [SB-735297], the “%Inh” value is listed as 12% in the experiment on PIK4CB; 2% with PIKFYVE; 0% with PIM1; 0% in the experiment with PIM2; 0% in the experiment with PIM3; 15% with PIP5K1A. Further, the “%Inh” value in the experiment on PIP5K1C, with PIP5K2B, in the experiment with PIP5K2C and in the experiment with PKAC-alpha was 0% in each case.
With `COC(=O)c1cccc(NC(=O)NC2CCN(c3ccnc(Nc4ccc(OC)cc4)n3)C2)c1` (stereo not shown) [GSK1379746], the “%Inh” value stood at 21% in the experiment with PIK4CB; 41% with PIKFYVE; 0% in the experiment on PIM1; 0% in the experiment with PIM2; 0% in the experiment with PIM3; 17% in the experiment with PIP5K1A. Besides, the “%Inh” value is 10% in the experiment with PIP5K1C, 19% with PIP5K2B, 48% in the experiment with PIP5K2C and 0% with PKAC-alpha.
With `COc1ccc(Nc2nccc(N3CCC(NC(=O)C(C)c4ccc(Cl)cc4)C3)n2)cc1` (stereo not shown) [GSK1379735], the “%Inh” value is listed as 0% with PIK4CB; 0% in the experiment on PIKFYVE; 0% in the experiment on PIM1; 0% with PIM2; 35% with PIM3; 8% in the experiment on PIP5K1A. For the same compound, the “%Inh” value was determined as 52% with PIP5K1C, 18% in the experiment on PIP5K2B, 25% in the experiment on PIP5K2C and 0% with PKAC-alpha.
Take `CNCc1ccc2nc(NC(=O)c3ccc(C(C)(C)C)cc3)cn2c1`: the “%Inh” value in the experiment on PIK4CB is recorded as 19%; with PIKFYVE, 0%; in the experiment with PIM1, 0%; in the experiment with PIM2 it was 9%; in the experiment with PIM3 it was 23%; in the experiment with PIP5K1A, 0%. The “%Inh” value in the experiment with PIP5K1C was 17%; with PIP5K2B, 11%; with PIP5K2C it was 30%; in the experiment on PKAC-alpha, 0%.
Turning to `O=c1cc(N2CCOCC2)nc2n(Cc3cccc(Cl)c3Cl)c3ccccc3n12` [GSK2299009], the “%Inh” value in the experiment with PIK4CB, in the experiment with PIKFYVE, in the experiment on PIM1, in the experiment on PIM2, in the experiment with PIM3 and with PIP5K1A was 0% throughout. The “%Inh” value in the experiment with PIP5K1C is on record as 17%; in the experiment with PIP5K2B, 0%; in the experiment on PIP5K2C, 0%; with PKAC-alpha it was 0%.
In the case of `Cc1cnc(N)c(/C=C/c2cncc(C(=O)NCCc3ccc(Cl)cc3Cl)c2)c1.Cl` [GSK190937], the “%Inh” value in the experiment with PIK4CB is recorded as 0%; in the experiment on PIKFYVE, 0%; in the experiment with PIM1, 12%; in the experiment with PIM2 it was 0%; in the experiment on PIM3 it was 0%; with PIP5K1A, 39%. Further, the “%Inh” value is reported as 35% with PIP5K1C, 21% in the experiment with PIP5K2B and 47% with PIP5K2C.
As to `CC(=O)c1c(C)c2cnc(Nc3ccn(C)n3)nc2n(C2CCCC2)c1=O`, the “%Inh” value in the experiment with PIK4CB is 0%; in the experiment on PIKFYVE, 9%; in the experiment on PIM1, 0%; in the experiment with PIM2, 0%; in the experiment with PIM3, 0%; in the experiment on PIP5K1A, 0%. Further, the “%Inh” value is recorded as 1% in the experiment with PIP5K1C, 0% in the experiment with PIP5K2B, 91.9% in the experiment with PIP5K2C and 0% in the experiment on PKAC-alpha.
On to `COc1cccc(CNC(=O)NC2CCN(c3ccnc(Nc4ccc(F)cc4)n3)C2)c1` (stereo not shown) [GSK1379723], for which the “%Inh” value is on record as 11% with PIK4CB; 9% with PIKFYVE; 15% in the experiment on PIM1; 0% in the experiment on PIM2; 0% with PIM3; 0% in the experiment with PIP5K1A. For the same compound, the “%Inh” value stood at 11% in the experiment with PIP5K1C, 8% in the experiment with PIP5K2B, 26% in the experiment with PIP5K2C and 0% with PKAC-alpha.
`Cc1nccc(-c2c(-c3ccc(F)cc3)ncn2CCCN2CCOCC2)n1.Cl` [SB-282975]: the “%Inh” value in the experiment with PIK4CB is recorded as 42%; with PIKFYVE, 0%; in the experiment on PIM1 it was 0%; with PIM2 it was 13%; in the experiment on PIM3 it was 0%; with PIP5K1A it was 0%. Moreover, the “%Inh” value came to 22% with PIP5K1C, 0% in the experiment with PIP5K2B, 18% in the experiment on PIP5K2C and 24% with PKAC-alpha.
`c1ccc(-c2ccnc3[nH]ccc23)cc1` [SB-693578]: the “%Inh” value with PIK4CB turned out to be 4%; in the experiment on PIKFYVE, 11%; with PIM1, 0%; in the experiment on PIM2 it was 0%; in the experiment on PIM3, 0%; in the experiment on PIP5K1A it was 40%. Further, the “%Inh” value amounted to 28% in the experiment with PIP5K1C, 4% with PIP5K2B, 18% with PIP5K2C and 0% in the experiment with PKAC-alpha.
`COc1ccc2cc(-c3nc(-c4ccccc4C(C)C)[nH]c3-c3ccncc3)ccc2c1` [SB-660566]: the “%Inh” value is on record as 0% in the experiment with PIK4CB; 0% with PIKFYVE; 15% with PIM1; 0% in the experiment on PIM2; 0% with PIM3; 18% in the experiment on PIP5K1A. In addition, the “%Inh” value came out at 0% in the experiment on PIP5K1C, 38% in the experiment on PIP5K2B, 0% in the experiment with PIP5K2C and 0% with PKAC-alpha.
`CC(=O)c1cccc(NC(=O)NC2CCN(c3ccnc(Nc4ccc(F)cc4)n3)C2)c1` (stereo not shown) [GSK1379710]: the “%Inh” value worked out at 31% in the experiment on PIK4CB; 25% with PIKFYVE; 18% with PIM1; 0% in the experiment with PIM2; 4% with PIM3; 36% with PIP5K1A. Also, the “%Inh” value is 50% in the experiment with PIP5K1C, 8% with PIP5K2B, 22% in the experiment on PIP5K2C and 0% with PKAC-alpha.
Regarding `CC[C@@H]1CO[C@H](C(=O)Nc2ccccc2)CN1c1cc(-c2ccc3c(N)n[nH]c3c2)nc(NC)n1` [GSK2376236], the “%Inh” value with PIK4CB is 33%; in the experiment with PIKFYVE it was 0%; in the experiment on PIM1 it was 14%; with PIM2, 0%; in the experiment with PIM3 it was 3%; in the experiment with PIP5K1A it was 0%. Also, the “%Inh” value with PIP5K1C was 39%; in the experiment with PIP5K2B, 3%; in the experiment with PIP5K2C, 3%; with PKAC-alpha, 74%.
Regarding `Cc1c(Cn2c3ccccc3n3c(=O)cc(N4CCOCC4)nc23)cccc1C(F)(F)F` [GSK2306394], the “%Inh” value with PIK4CB was 90.3%; with PIKFYVE, 0%; in the experiment on PIM1, 6%; in the experiment on PIM2 it was 0%; in the experiment on PIM3, 0%; with PIP5K1A it was 0%. The “%Inh” value in the experiment with PIP5K1C worked out at 8%; with PIP5K2B, 20%; in the experiment with PIP5K2C it was 0%; in the experiment with PKAC-alpha it was 0%.
Regarding `Cc1cccc2c(-c3ccncn3)c(-c3ccc(F)cc3)nn12` [GW515532], the “%Inh” value in the experiment on PIK4CB was 0%; in the experiment with PIKFYVE it was 22%; in the experiment on PIM1, 20%; in the experiment on PIM2, 0%; in the experiment on PIM3, 0%; in the experiment with PIP5K1A, 4%. Moreover, the “%Inh” value in the experiment with PIP5K1C is 31%; in the experiment with PIP5K2B it was 0%; in the experiment on PIP5K2C, 0%; with PKAC-alpha, 7%.
